# NR5A2 inv ag: inverse agonists of human LRH-1 (NR5A2); O00482; inhibition, % at 3.6 µM; HEK293T StAR-luciferase reporter, LRH-1 transfected, 24 h; hit rate 0.13% among 360,000;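 active means inhibition above the mean inhibition of all tested compounds plus 3 SD, cut at about 73% in these data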
# NR2F2 inh: blocks human COUP-TFII nuclear receptor; HEK293T NGFI-A luciferase reporter, luminescence; inhibition, % at 8.6 µM; hit rate 0.7% among 370,000; AID 686940;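 active means inhibition above a per-plate cutoff, mean inhibition of test wells between control levels plus 3 SD, cut at about 38% in these data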;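 further: cells cotransfected with COUP-TFII expression vector driving the NGFI-A reporter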
# Target sequence (P24468 whole entry, looked up): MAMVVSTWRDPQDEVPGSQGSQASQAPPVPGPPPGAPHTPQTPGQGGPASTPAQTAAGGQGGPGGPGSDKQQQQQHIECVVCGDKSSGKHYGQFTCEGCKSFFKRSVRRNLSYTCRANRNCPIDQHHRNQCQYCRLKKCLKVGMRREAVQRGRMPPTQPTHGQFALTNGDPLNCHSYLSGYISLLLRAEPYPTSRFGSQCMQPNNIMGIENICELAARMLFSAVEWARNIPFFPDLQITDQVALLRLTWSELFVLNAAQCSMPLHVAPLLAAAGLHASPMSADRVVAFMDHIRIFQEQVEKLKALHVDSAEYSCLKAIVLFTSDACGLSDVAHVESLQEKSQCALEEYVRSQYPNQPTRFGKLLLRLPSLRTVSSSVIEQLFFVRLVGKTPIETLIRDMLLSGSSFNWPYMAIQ
# SRC3 inh: inhibits human SRC3 coactivator. inhibition, % at 3.6 µM. hit rate 0.17% among 360,000. Q9Y6Q9. HEK293 GAL4-SRC3 luciferase reporter, luminescence;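 active means inhibition above a per-campaign cutoff, the mean of all compounds plus 3 SD, cut at about 60% in these data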;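 further: higher means less SRC3-driven luciferase light from the GAL4 reporter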
# NCOA2 inhibitor: inhibits human steroid receptor coactivator 2. AID 651957. hit rate 0.17% among 370,000. Q15596. HEK293 GAL4-SRC2 luciferase reporter, luminescence. inhibition, % at 9 µM;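 active means inhibition above the mean inhibition of all tested compounds plus 3 SD, set per campaign, cut at about 52% in these data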
# NCOA1 inh: inhibits human SRC1 coactivator; hit rate 0.12% among 360,000; inhibition, % at 3.6 µM; Q15788; HEK293 GAL4-SRC1 luciferase reporter, luminescence;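 active means inhibition above the campaign mean plus 3 SD, with each screening campaign given its own cutoff, cut at about 60% in these data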
# VP16 Luc counter: VP16 inhibition counter-screen for COUP-TFII; HEK293 Gal4-VP16 luciferase reporter, luminescence; shares compounds with NR2F2 inh; hit rate 25% among 2,500; inhibition, % at 8.5 µM; in the data active means inhibition above about 13%
# NR2F2 inh conf: confirmation of human COUP-TFII (NR2F2) inhibitors. inhibition, % at 8.5 µM. shares compounds with NR2F2 inh. HEK293 NGFI-A luciferase reporter, luminescence. hit rate 45% among 2,500. AID 687008;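 active means mean inhibition over three repeats above a set limit taken from the earlier primary screen, cut at about 38% in these data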
# Numbers stand for hits; . = inactive; / = no result shown. This is a sample that favours compounds with a hit; in the whole collection about 0.84% have one here.
SMILES,NR5A2 inv ag,NR2F2 inh,SRC3 inh,NCOA2 inhibitor,NCOA1 inh,VP16 Luc counter,NR2F2 inh conf
O=C(Nc1ccncc1)c1ccc(Cl)c(S(=O)(=O)N2CCCC2)c1,.,46,.,.,.,.,.
CCN1CCN(C(c2cccnc2)c2c(NC(=O)c3ccco3)sc(C)c2C)CC1 (centres undefined),.,.,.,.,.,/,/
Nc1cc(S(=O)(=O)c2ccc(N3CCCCC3)c(N)c2)ccc1N1CCCCC1,.,42.5,.,.,.,.,.
Cc1c(/C(O)=C2\C(=O)C(=O)N(CCCN(C)C)C2c2ccco2)cnn1-c1ccccc1 (centres undefined),.,49,.,.,.,.,.
Cc1oc(-c2cc(F)ccc2F)nc1CN1CCC(C(=O)N2CCOCC2)CC1,.,.,.,.,.,/,/
CCOC(=O)C1CCCN(C(=O)CCCn2nnnc2CN2CCOCC2)C1 (centres undefined),.,.,.,.,.,/,/
COCCC(=O)Nc1ccc2c(c1)CN(C(=O)CSC)CC2,.,.,.,.,.,/,/
CCCNC(=O)C1(C)CCN(Cc2noc(-c3ccccc3OC)n2)C1 (centres undefined),.,.,.,.,.,/,/
CCCCCCCCN1C(=O)[C@@H](CC(=O)N2CCSCC2)C[C@@]2(C(=O)OC)C1=C[C@H](C1CCCC1)O[C@@H]2C,/,.,/,.,/,/,/
Nc1ccc(C(=O)C(=O)c2ccc(N)cc2)cc1,.,.,.,.,.,/,/
COc1ccc2cc3c(N)nn(C(=O)c4ccccc4[N+](=O)[O-])c3nc2c1,.,42.6,.,.,.,14.8,.
Cc1oc(-c2ccc(Cl)cc2)nc1CSCC(=O)NC1CCN(Cc2ccccc2)CC1,.,52,.,.,.,15,57
CN(C)S(=O)(=O)N1CCc2ccc(NC(=O)c3ccc(C(F)(F)F)cc3)cc2C1,.,56.0,.,.,.,.,.
S=C(Nc1cccc(Cl)c1)OC1CCC12CCC(c1ccccc1)CC2 (centres undefined),/,.,/,.,/,/,/
C[C@@H](c1ccccc1)N1C[C@H]2CCCN2c2cc(Br)ccc2S1(=O)=O,.,.,.,.,.,/,/
Cc1ccc(CC(=O)NCCS(=O)c2ccc(C)cc2)cc1 (centres undefined),.,.,.,.,.,/,/
COC(=O)C1=C(C)NC(=S)NC1c1cccc(OC)c1 (centres undefined),/,.,/,.,/,/,/
COC(=O)[C@]12C[C@H](CC(=O)NCC34CC5CC(CC(C5)C3)C4)C(=O)N(Cc3ccc4c(c3)OCO4)C1=C[C@H](COCc1ccccc1)O[C@@H]2C,/,.,/,.,/,/,/
CC1(C)N=C(N)N=C(N)N1c1ccc(CCCCc2ccccc2)cc1,80,70,.,.,.,28,62
CN1OC[C@@H]2CN(C(=O)c3ccc(C#N)cc3)[C@H](c3cccc(Br)c3)C[C@@H]21,/,.,/,.,/,/,/
[2H]C(CCOS(N)(=O)=O)c1ccc(C(C)(C)C)cc1 (centres undefined),.,43,.,.,.,22,.
Cc1cccc(Nc2nc(-c3c(C)nc4ccccn34)cs2)c1,.,53,.,.,.,.,44
CC(C)(O)C#Cc1ccc(C(=O)N2CCN(c3ccc([N+](=O)[O-])cc3)CC2)cc1,.,38.5,.,.,.,.,.
CC(C)c1ccc(/C=C2\SC(=S)N(CCC(=O)N3CCCCC3CCO)C2=O)cc1 (centres undefined),.,41,.,.,.,.,.
N#Cc1ccc(S(=O)(=O)NCC2CCN(C(=O)C(=O)c3cc4ccccc4o3)CC2)cc1,/,.,/,.,/,/,/
SMILES,NR5A2 inv ag,NR2F2 inh,SRC3 inh,NCOA2 inhibitor,NCOA1 inh,VP16 Luc counter,NR2F2 inh conf
CCCN1CCCCC(NC(=O)c2ccccc2C)C1=O (centres undefined),/,.,/,.,/,/,/
Cc1cccc2nc(C(=O)Nc3cccc(C(=O)NC4CC4)c3)cn12,.,.,.,.,.,/,/
Cn1cc(CC(=O)Nc2ccc(Nc3cccnc3)c(Br)c2)c2ccccc21,/,.,/,.,/,/,/
COc1ccc(N2CCN(c3ncnc4c3[nH]c3ccccc34)CC2)cc1,.,52.0,.,.,.,.,60.6
CCCCOc1ncnc2c1[nH]c1ccc(F)cc12,.,55.9,.,.,.,.,.
COC(=O)c1cnn(-c2ccc(F)cc2F)c1/C=N/NC(=S)Nc1ccccc1,/,48,/,/,/,.,.
O=C(Nc1ccc(Cc2ccncc2)cc1)C1CCC(N2C(=O)C3CC=CCC3C2=O)CC1 (centres undefined),.,.,.,.,.,/,/
CC1C/C(=C\c2cccnc2)C(=O)/C(=C/c2cccnc2)C1 (centres undefined),.,95.6,.,80.3,.,90.7,105.1
COc1ccc(-c2csc(NC(=O)COc3ccc(N(C)S(=O)(=O)c4ccc(C)cc4)cc3)n2)cc1,.,40,.,.,.,.,.
Nc1ccn([C@@H]2O[C@H](C(=O)N[C@H](Cc3ccccc3)C(=O)NCC(=O)N3CCOCC3)[C@@H](O)[C@H]2O)c(=O)n1,/,.,/,.,/,/,/
C[C@H](O)[C@@H]1C(=O)N2CCc3c([nH]c4cccc(-c5ccccc5)c34)[C@@H]2C[C@@H]1N(C)C(=O)C1CCCCC1,/,.,/,.,/,/,/
CN(C)c1ccc(C(=O)OCc2ccccc2)cc1,.,.,.,.,.,/,/
Cc1ccc(S(=O)(=O)n2ccc3c(OCCOCCNCc4ccc(F)cc4)cccc32)cc1,.,43.0,.,.,.,.,.
CCOC(=O)N1CCN(C(=O)c2ccc3c(c2)N(C)C(=O)/C(=C\c2ccc(OCC)c(OC)c2)S3)CC1,.,51,.,.,.,.,.
CCN(CC)S(=O)(=O)c1cc(C(=O)Nc2ccncc2)ccc1Cl,.,64,.,.,.,.,.
COc1ccc(NC(=O)COc2ccc(N(C)S(=O)(=O)c3ccc(Cl)cc3)cc2)cc1OC,.,59,.,.,.,.,58
CCn1cc(CCCC(=O)NCc2ccccc2OC)c2ccccc21,.,.,.,.,.,/,/
Nc1ccc(OC(=O)Nc2ccc(O)cc2)cc1,.,44.2,.,77.4,.,36.0,.
COc1ccc(C2CC(=O)C(c3cccc(Cl)c3)=CN2Cc2ccccc2)cc1 (centres undefined),/,.,/,.,/,/,/
COCCCNC(=O)C[C@H]1C[C@@]2(C(=O)OC)C(=C[C@H](C(C)(C)C)O[C@@H]2C)N(CCC2=CCCCC2)C1=O,/,.,/,.,/,/,/
CC(C)(C)n1nc2c(c1NC(=O)c1ccc([N+](=O)[O-])cc1)CS(=O)(=O)C2,.,.,.,.,.,/,/
N#C/C(=N/Nc1ccc(OC(F)(F)F)cc1)C(N)=S,.,38,.,.,.,.,.
Cc1ccc(OCC(=O)N2CCN(c3nnc(-c4ccc(C)cc4)c4ccccc34)CC2)cc1,.,.,.,.,.,/,/
O=C(COc1ccc2ccccc2c1Br)Nc1ccncc1,.,50.6,.,.,.,.,.
CCOc1ccc(-c2nc(CSCC(=O)NC3CCN(Cc4ccccc4)CC3)c(C)o2)cc1,.,.,.,.,.,/,/
COCCC(=O)N1CCc2ccc(NC(=O)c3ccc(C(F)(F)F)cc3)cc2C1,.,37.8,.,.,.,.,.
Cc1ccccc1CN1CCCCC(NC(=O)c2ccc(COc3ccccc3)cc2)C1=O (centres undefined),/,67.8,/,.,/,.,49.2
